Consider 18 compounds from the supplement of paper PMC7530171.

The structures appear in SMILES notation. ± gives the standard deviation.

In this test the test system is THP-1. As to the kind of experiment: THP-1 cell loss relative to DMSO control; higher = more host cell loss (toxicity); extreme values may be limits of the assay. The conditions noted are these: 10 µM; 4 days; infection: M. tuberculosis H37Rv. The protocol:
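OICR kinase inhibitor library screened in duplicate at 10 uM against M. tuberculosis-infected THP-1 macrophages, 4 days at 37 C. THP-1 cell loss (cytotoxicity or loss of adherence) was quantified from Hoechst-stained nuclei counts by high-content imaging and normalised to the 1% DMSO control; 100 = complete loss of host cells.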
As to `O=C1NC(=O)c2c1c1c3ccccc3[nH]c1c1[nH]c3ccccc3c21` [Arcyriaflavin A], the THP-1 cell loss amounted to 75.7 ± 34%.

`COc1ccc2c(c1)/C(=C/c1cnc[nH]1)C(=O)N2` yielded a THP-1 cell loss of 53.2 ± 9.3%.

In the case of `O=C1Nc2ccc3ncsc3c2/C1=C/c1cnc[nH]1` [Imidazolo-oxindole PKR inhibitor C16], the THP-1 cell loss came out at 100%. For the compound `COC(=O)[C@@]1(O)C[C@H]2O[C@]1(C)n1c3ccccc3c3c4c(c5c6ccccc6n2c5c31)C(=O)NC4`, the THP-1 cell loss turned out to be 100%. Take `COc1ccc2c(c[n+](C)c3c4cc5c(cc4ccc23)OCO5)c1OC` [Chelerythrine chloride]: the THP-1 cell loss worked out at 100%. Next, `Cc1ccccc1-n1c(Cn2cnc3c(N)ncnc32)nc2cccc(C)c2c1=O`: 5.83 ± 8.2%. `Cn1cc(C2=C(c3cn(C4CCN(Cc5ccccn5)CC4)c4ccccc34)C(=O)NC2=O)c2ccccc21` [Enzastaurin] came in with a THP-1 cell loss of 52.5 ± 67%. On to `COC[C@H]1OC(=O)c2coc3c2[C@@]1(C)C1=C(C3=O)[C@@H]2CCC(=O)[C@@]2(C)C[C@H]1OC(C)=O` [Wortmannin], for which the THP-1 cell loss came to 45.8 ± 7.5%.

For the compound `N#C/C(=C\c1ccc(O)c(O)c1)C(N)=S`, the THP-1 cell loss was found to be 11.5 ± 1.3%.

Take `C/C(O)=C(\C#N)C(=O)Nc1cc(Br)ccc1Br`: the THP-1 cell loss came to 4 ± 5.7%.

Turning to `Cc1n[nH]c2ccc(-c3cncc(OC[C@@H](N)Cc4c[nH]c5ccccc45)c3)cc12`, the THP-1 cell loss amounted to 100%.

The compound `NC(=S)N/N=C/c1coc2ccccc2c1=O.[Cl][Cu][Cl]` displayed a THP-1 cell loss of 16.3 ± 5.1%. With `O=C1NC(=O)c2c1c1c3ccccc3n3c1c1c2c2ccccc2n1[C@H]1CC[C@@H]3O1`, the THP-1 cell loss was 100%.

`O=c1[nH]c2ccc(Cl)cc2c(N[C@@H]2CN3CCC2CC3)c1-c1nc2ccccc2[nH]1` returned a THP-1 cell loss of 100%. Next, `CN[C@@H]1C[C@H]2O[C@@](C)([C@@H]1OC)n1c3ccccc3c3c4c(c5c6ccccc6n2c5c31)C(=O)NC4` [Staurosporine]: 100%. The compound `C[C@]12O[C@H](C[C@]1(O)CO)n1c3ccccc3c3c4c(c5c6ccccc6n2c5c31)CNC4=O` [Lestaurtinib] gave a THP-1 cell loss of 100%. `CC(=O)c1c(O)c(C)c(O)c(Cc2c(O)c3c(c(C(=O)/C=C/c4ccccc4)c2O)OC(C)(C)C=C3)c1O` [Rottlerin]: the THP-1 cell loss turned out to be 71.2 ± 41%. Next, `CCn1cnc2c(Nc3cccc(Cl)c3)nc(N[C@@H]3CCCC[C@@H]3N)nc21`: 100%.
